Screen size: about 63,000 compounds; about 1,100 (1.7%) were called active. No stated cut-off is given here; in the data, active means cytotoxicity above about 50%; inactive means the rest. Only a selection was taken, and actives are over-represented in it overall. Potency and affinity values are given separately.
test: HPDE-C7 pancreatic duct cell viability loss – fluorescence, HTS (AID 430); details: HPDE-C7 pancreatic duct cells viability, at 10 µM, active compounds read high;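 further: cells exposed to compound for 48 hours before viability readout; 0% = vehicle and 100% = reference cytotoxic drug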

Row | Structure (SMILES) | cytotoxicity
1 | COc1nc(Nc2nc3ccccc3c(=O)[nH]2)nc2ccc(C)cc12 | 86.7% (active)
2 | COc1cc2c(cc1OC)C1Cc3ccc(OC)c(OC)c3CN1CC2 (configuration not stated) | -10.2% (inactive)
3 | COc1ccc(C(=O)Oc2c(CN3CCOCC3)cc(Cl)c3cccnc23)cc1OC | 7.4% (inactive)
4 | COc1cc(NC(=O)c2cnn3c(C)cc(C)nc23)c(OC)cc1Cl | 12.9% (inactive)
5 | COc1ccc(-c2cc(O)cc(O)c2)cc1 | -7.5% (inactive)
6 | Cc1ccccc1N=C1NC(=O)CS1 | -24.1% (inactive)
7 | COc1ccc(CCNc2nc(-c3sc(N)nc3C)cs2)cc1OC | 16% (inactive)
8 | CC/C(=N\O)c1ccc(OC)c(OC)c1 | -4.4% (inactive)
9 | COc1ccc(C(NC(C)=O)c2ccc3cccnc3c2O)c(OC)c1 (configuration not stated) | 11.7% (inactive)
10 | CC(=O)NC(CCS(C)(=O)=O)C(=O)Nc1c(C)cccc1C (configuration not stated) | 10.4% (inactive)
11 | CC(C(=O)N1CCN(c2ccccc2)CC1)N1C(=O)C2CC=CCC2C1=O (configuration not stated) | -2.6% (inactive)
12 | Cc1ccc(SC(C)C(=O)N2CCCC2)cc1 (configuration not stated) | 5.9% (inactive)
13 | C=CCOC(=O)c1[nH]c2c(c1C)C(=O)CC(c1cc(OC)c(OC)c(OC)c1)C2 (configuration not stated) | -23.8% (inactive)
14 | O=C(Nc1ccc2c(c1)oc1ccccc12)c1ccc(Br)o1 | 3.1% (inactive)
15 | CC(=O)c1c(C)[nH]c(C(=O)N2CCc3ccccc32)c1C | 1.3% (inactive)
16 | CCNc1sc(C(=O)c2cccs2)c(N)c1-c1nc2ccccc2s1 | 73.7% (active)
17 | O=C(CSc1nnnn1C1CCCCC1)NCc1ccc2c(c1)OCO2 | 3.2% (inactive)
18 | COc1cccc(CNC(=O)C2CCN(S(=O)(=O)c3ccc4c(c3)CCC(=O)N4)CC2)c1 | -2.9% (inactive)
19 | CCc1ccc2c(COC(=O)c3n[nH]c4ccccc34)cc(=O)oc2c1 | 8% (inactive)
20 | COC(=O)COc1ccc(S(=O)(=O)Nc2cc(OC)ccc2OC)cc1 | -2.9% (inactive)
21 | Cc1cc(Cl)ccc1OCc1nc(-c2ccc(O)cc2)n[nH]1 | 77.3% (active)
22 | CCOC(=O)c1[nH]c2ccc(F)cc2c1NC(=O)C(C)N1CCc2cc(OC)c(OC)cc2C1 (configuration not stated) | 58.6% (active)
23 | O=C(Nc1ccon1)c1ccc2c(c1)OCO2 | -3.5% (inactive)
24 | COc1ccc(CNC(=O)c2cnc3scc(C)n3c2=O)cc1 | -6.4% (inactive)
25 | COCCCn1c2nc3ccccc3nc2c2c(=O)n(Cc3ccccc3Cl)cnc21 | -8.1% (inactive)

Row | Structure (SMILES) | cytotoxicity
26 | CCNc1nc(NC(C)C)nc(N(C#N)CCOc2ccc(Cl)cc2Cl)n1 | 94.5% (active)
27 | CC(NS(=O)(=O)c1ccc(Br)cc1)C(c1cccs1)N1CCN(C)CC1 (configuration not stated) | -8.4% (inactive)
28 | CCOC(=O)N1CCN(S(=O)(=O)c2cc(Cl)c(OC)cc2Cl)CC1 | -2.9% (inactive)
29 | COc1ccc(-c2nnc(SCC(=O)Nc3cc(C)on3)n2C)cc1OC | -16.6% (inactive)
30 | C=CCNc1nc(-c2cccc(OC)c2O)nc2ccccc12 | -3% (inactive)
31 | CCN(CC)C(=O)CSC1=Nc2ccccc2C2=NC(Cc3c[nH]c4ccccc34)C(=O)N12 (configuration not stated) | -6.1% (inactive)
32 | Cc1cccc(N2CCN(c3nnnn3-c3ccccc3)CC2C)c1 (configuration not stated) | 0.6% (inactive)
33 | COCc1cc(=O)[nH]c(Nc2nc(C)c3ccc(C)cc3n2)n1 | 5.4% (inactive)
34 | CCC(C)(C)NC(=O)C(c1ccccc1F)N(Cc1ccco1)C(=O)Cn1nnc2ccccc21 (configuration not stated) | 2.4% (inactive)
35 | CCOC(=O)c1c(CN2CCN(C)CC2)n(C)c2cc(Br)c(OC)cc12 | -10.2% (inactive)
36 | O=C(COc1ccccc1)N1CCN(c2ncnc3c2cnn3-c2ccccc2)CC1 | -0.4% (inactive)
37 | O=C(CSc1ncnc2sc3c(c12)CCCCC3)NCc1ccco1 | -22.5% (inactive)
38 | CC(=O)c1cccc(NC2c3ccccc3C(=O)N2Cc2ccc3c(c2)OCO3)c1 (configuration not stated) | 11.4% (inactive)
39 | CC(C)NC(=O)Cn1c(SCC(=O)N2CCc3ccccc3C2)nc2ccccc21 | 129% (active)
40 | COc1ccc(C2NC(=O)c3n[nH]c(C)c32)c(OC)c1 (configuration not stated) | 4.3% (inactive)
41 | O=C(Nc1c(F)cc(F)cc1Br)c1cc(-c2ccc(O)cc2)on1 | 54.4% (active)
42 | Cc1ccc2nc(SCCC#N)nc(C)c2c1 | -10.1% (inactive)
43 | CCc1ccc(S(=O)(=O)NCc2csc(-c3cccnc3)n2)s1 | -5% (inactive)
44 | Cn1c(CNc2ccc(Cl)cc2)nc2ccccc21 | -13% (inactive)
45 | CCCC(=O)c1ccc(N2CCN(C(=O)c3ccc(Br)cc3)CC2)c(F)c1 | -6.3% (inactive)
46 | O=C(O)C1CC=CCC1C(=O)Nc1ccc(S(=O)(=O)N2CCCc3ccccc32)cc1 (configuration not stated) | 30.6% (inactive)
47 | COc1ccc(CN(C)C2CCCCC2)cc1 | 12.6% (inactive)
48 | COc1ccc(Cl)cc1NC(=O)Cn1c(=O)n2nc(C)nc2c2ccccc21 | 7.2% (inactive)
49 | C=C(C)COc1ccc(-c2nc(N)ncc2Oc2ccccc2OC)c(O)c1 | 0.9% (inactive)
50 | O=C(NCCCN1CCN(CCCNC(=O)c2ccc(F)cc2)CC1)c1ccc(F)cc1 | -6.2% (inactive)

Row | Structure (SMILES) | cytotoxicity
51 | Cn1c(Cn2c(=O)sc3ccccc32)nnc1SCc1ccc(F)cc1 | -3.2% (inactive)
52 | CCn1c2ccccc2c2cc(C3C(C#N)=C(C)NC(C)=C3C#N)ccc21 | -2.6% (inactive)
53 | O=C1CC(O)(C(F)F)Oc2ccc3ccccc3c21 (configuration not stated) | -12.2% (inactive)
54 | O=C1[C@H]2[C@@H](C(=O)N1c1cc(Cl)cc(Cl)c1)[C@]1(C(=O)Nc3ccccc31)N1CCC[C@@H]21 | -1.8% (inactive)
55 | COc1cccc(NC(=O)N2CCN(c3ccc(C(F)(F)F)cn3)CC2)c1 | 1% (inactive)
56 | CN(C)CCCN1c2ccccc2Sc2ccccc21 | 13.7% (inactive)
57 | Cc1ccc(Nc2nc(N3CCOCC3)nc(N3CCOCC3)n2)cc1 | 8.7% (inactive)
58 | CC1(C)Cc2c(c(N3CCOCC3)nc3snc(Br)c23)CO1 | 5.4% (inactive)
59 | Cc1cc(C)c2c(CN3CCN(C/C=C/c4ccccc4)CC3)cc(=O)oc2c1 | 69.9% (active)
60 | Cc1[nH]c(=O)[nH]c(=O)c1NS(=O)(=O)c1ccc2c(c1)CCCC2 | 10.1% (inactive)
61 | CN(C)CCNc1ncnc2c1cnn2-c1ccc(Cl)cc1 | 19.4% (inactive)
62 | COC(=O)CNC(=O)COC(=O)C(Cc1ccccc1)NC(=O)c1ccco1 (configuration not stated) | 6% (inactive)
63 | NS(=O)(=O)c1ccc(S(=O)(=O)N(Cc2ccccc2F)CC2CCCO2)cc1 (configuration not stated) | -0.3% (inactive)
64 | CCc1cc2c(=O)c(-c3nc4ccccc4[nH]3)coc2cc1OC(=O)N1CCOCC1 | -31.2% (inactive)
65 | CCOC(=O)COc1cccc2c(=O)n(CC(=O)N3CCN(C(=O)OCC)CC3)ccc12 | -9.2% (inactive)
66 | Cc1cc2c(c(=O)o1)C1(C(=O)N(C)c3ccccc31)C(C#N)=C(N)O2 (configuration not stated) | -8.3% (inactive)
67 | COc1ccc(N(C)C(=O)Nc2ccc3c(c2)nnn3C)cc1 | -17.6% (inactive)
68 | CCOc1ccc(-c2nnn(CC(=O)Nc3cc(OC)cc(OC)c3)n2)cc1OCC | 8% (inactive)
69 | COc1cc(C(=O)N2CCN(c3ccc(C)cc3C)CC2)cc(OC)c1OC | 53.4% (active)
70 | CCOC(=O)CCn1c(CC(=O)OCC)nc2ccccc21 | -8.6% (inactive)
71 | Cc1ccc(NC(=O)c2nnn(-c3cc(C)cc(C)c3)c2N)cc1 | 55.6% (active)
72 | Cc1cc(C)c(C#N)c(SCS(=O)c2ccc(C(C)(C)C)cc2)n1 (configuration not stated) | -4.8% (inactive)
73 | O=C(O)c1oc2ccccc2c1-n1cccc1 | 9.5% (inactive)
74 | CC(=O)Oc1cc2c(C(=O)NCCCN3CCOCC3)c(C)oc2c2ccccc12 | 5.1% (inactive)
75 | CCOc1ccccc1C1CC(=O)Nc2cc(OC)c(OC)c(OC)c21 (configuration not stated) | -16.2% (inactive)

Row | Structure (SMILES) | cytotoxicity
76 | COC(=O)c1ccc(Cl)c(NS(=O)(=O)c2ccc3c(c2)OCCO3)c1 | 55.7% (active)
77 | CC(C)(C)N1C(=O)Cc2c1nc(N)c1c(N)nc(N3CCCCC3CO)c(C#N)c21 (configuration not stated) | 54.6% (active)
78 | COc1ccccc1NS(=O)(=O)c1ccc(NC(C)=O)cc1 | -0.5% (inactive)
79 | CCOc1ccc(S(=O)(=O)Nc2cccnc2)cc1 | -3.5% (inactive)
80 | c1cncc(-c2nc(NCc3ccco3)c3ccccc3n2)c1 | 5.3% (inactive)
81 | CC(Sc1nnc(C2CCCCC2)n1N)C(=O)NCc1ccc2c(c1)OCO2 (configuration not stated) | 0.2% (inactive)
82 | CCCCNS(=O)(=O)c1ccc2nc(SCC(=O)c3ccc(C#N)cc3)[nH]c2c1 | 5.7% (inactive)
83 | O=C(Nc1ccccc1N1CCCC1)c1ccco1 | 3.9% (inactive)
84 | COc1cc(NS(=O)(=O)c2ccc(OC)c(C)c2C)c(OC)cc1Cl | 60.7% (active)
85 | O=C(Nc1cc(C(F)(F)F)ccc1N1CCOCC1)c1cccnc1 | 4.3% (inactive)
86 | COc1cc(C2C(C#N)=C(C)NC3=C2C(=O)CC(C)(C)C3)cc(OC)c1O (configuration not stated) | 3.7% (inactive)
87 | Cc1ccc(-n2ncc3c(NCc4ccco4)ncnc32)c(C)c1 | -6.7% (inactive)
88 | CCCCOC(=O)C1Cc2ccccc2C(=O)O1 (configuration not stated) | -4.8% (inactive)
89 | CSc1nc(N)nc(SCC(=O)c2ccc(C)cc2)c1C#N | 3.8% (inactive)
90 | COc1ccccc1-c1cc(C(F)(F)F)nc(N2CCOCC2)n1 | -5.9% (inactive)
91 | CCc1nc(NCC2CCCO2)c(C#N)c2c1COC(C)(C)C2 (configuration not stated) | -11.3% (inactive)
92 | Cc1ccc2nc3ccc(N4CCCC4)nn3c(=O)c2c1 | 4.6% (inactive)
93 | C=CCn1c(NC(=O)c2ccccc2)c(C#N)c2nc3ccccc3nc21 | 45.1% (inactive)
94 | Cc1c(-c2nc(N)nc(Nc3ccccc3)n2)oc2ccccc12 | 52.8% (active)
95 | CCOC(=O)c1sc(NC(=O)c2cccc(S(=O)(=O)N3CCN(C)CC3)c2)cc1C | 51% (active)
96 | CCOC(=O)C1=C(N)n2c(s/c(=C\c3cccnc3)c2=O)=C(C(=O)OCC)C1c1cccnc1 (configuration not stated) | -31.3% (inactive)
97 | COc1ccc(CCNC(=O)C2CCCN(C(=O)N(C)C)C2)c(OC)c1 (configuration not stated) | -5.4% (inactive)

From PubChem BioAssay AID430 (Sanford-Burnham Center for Chemical Genomics, 2006)
